Results taken from PubChem BioAssay (EPA / NIEHS).
Inconclusive results are not listed. Active and inactive are the calls of the source. The calls were made as follows: active = hit-call score of the fitted dose curve at least 0.9, where 1 is the maximum; inconclusive = response in the unintended direction; inactive = score below 0.9.

Assay: TOX21_p53_BLA_p2_viability: Viability Assessment in the Tox21 HCT-116 p53 Agonism Beta-lactamase Assay, Phase 2 (AID 2283591);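 also: compound exposure lasted 16 h at 37 °C; actives lower the ATP signal meaning cytotoxicity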
Outline: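 HCT-116 p53-bla cells (4000/well) rested 5 h at 37C, then received compounds in DMSO (217-fold dilution) for 16 h at 37C, 5% CO2. After the CCF4 read, CellTiter-Glo was added; ATP luminescence was read after 30 min at room temperature.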

Row | SMILES | outcome | AC50
1 | O=C(NC(=O)c1c(F)cccc1F)Nc1ccc(Oc2ccc(C(F)(F)F)cc2Cl)cc1F | inactive | –
2 | CC1CCCC1.[C-]#[O+].[C-]#[O+].[C-]#[O+].[Mn] | inactive | –
3 | CCCCNP(N)(N)=S | inactive | –
4 | Nc1ccccc1C(=O)Oc1ccc2ccccc2c1 | – | 85.3 µM (active)
5 | C=CC(=O)OC | inactive | –
6 | CN1C[C@H](C(=O)N[C@]2(C)O[C@@]3(O)[C@@H]4CCCN4C(=O)[C@H](Cc4ccccc4)N3C2=O)C=C2c3cccc4[nH]cc(c34)C[C@H]21 | inactive | –
7 | O=[N+]([O-])C=Cc1ccccc1 | – | 27.2 µM (active)
8 | Nc1ccc(Cl)c(Cl)c1 | inactive | –
9 | CC(O)CN(CC(C)O)CC(C)O (stereo not drawn) | inactive | –
10 | Nc1cc(Cl)cc(Cl)c1 | inactive | –
11 | O=[N+]([O-])c1ccc(Cl)cc1 | inactive | –
12 | COC(=O)COc1ccc(Cl)cc1Cl | inactive | –
13 | [CH3][Sn]([Cl])([Cl])[Cl] | inactive | –
14 | CC(=O)c1cc2c(cc1C)C(C)(C)C(C)CC2(C)C (stereo not drawn) | inactive | –
15 | c1cc(OCC2CO2)ccc1Cc1ccc(OCC2CO2)cc1 (stereo not drawn) | inactive | –
16 | C=CC(=O)OCCCCOC(=O)C=C | – | 69.5 µM (active)
17 | c1ccc2c(c1)CCCC2 | inactive | –
18 | CCOC(=O)C1OC1(C)c1ccccc1 (stereo not drawn) | inactive | –
19 | [Cl][Sb]([Cl])[Cl] | inactive | –
20 | CC(C)[C@@H](C(=O)O[C@@H](C#N)c1cccc(Oc2ccccc2)c1)c1ccc(Cl)cc1 | inactive | –
21 | C[C@]12CC[C@H]3[C@@H](CC[C@@]45O[C@@H]4C(O)=C(C#N)C[C@]35C)[C@@H]1CC[C@@H]2O | inactive | –
22 | O=[N+]([O-])c1cc([N+](=O)[O-])c2ccccc2c1 | inactive | –
23 | O=C(O)C(Br)Br | inactive | –
